Measurements published in PubChem BioAssay AID956 (National Center for Advancing Translational Sciences (NCATS), 2007).
Some of the results follow. Where a call stands in place of a potency, no number is given. Inconclusive results are not listed. Active and inactive are the calls of the source. Calls come from the whole dose curve.

biological target: Amyloid-beta precursor protein (Homo sapiens) (UniProt P05067); test: Beta amyloid ThS binding assay; details: Abeta1-42 fibrillization, thioflavin S fluorescence, overnight 37 C
Method: NIH Molecular Libraries Screening Centers Network [MLSCN] NIH Chemical Genomics Center [NCGC] MLSCN Grant: 1 X01 MH079825-01 Assay Provider: Jeffrey A. Kuret, Ohio State University NCGC Assay Overview: Alzheimer disease is characterized by the accumulation of proteinacious aggregates comprised of tau and beta-amyloid. The protein components of each lesion can be induced to form filaments under experimentally tractable times when incubated in vitro with anionic inducers such as alkyl sulfate detergents or fatty acids. […] Here we describe the in vitro fibrillization of beta-amyloid 1-42 (Abeta1-42). Abeta1-42 proteins were induced to form filaments by incubation overnight at 37 C in the presence of arachidonic acid. […] Small molecules capable of ThS displacement or antagonizing fibrillization result in a decrease in ThS fluorescence, allowing determination of binding affinities for molecules screened.
NCGC Assay Protocol Summary Human Beta amyloid peptide 1-42 (American Peptide Co., Sunnyvale, CA) was resuspended in hexafluoroisopropanol (by vortexing in a glass vial) to a final concentration of 1 mM. […] Fluorescence (ex = 440 nm; em = 485 nm) was measured after brief shaking (10 s) in a FlexStation plate reader (Molecular Devices, Sunnyvale, CA) operated at sensitivity 10, automatic PMT. […]

Amyloid-beta precursor protein (Homo sapiens), sequence (P05067 whole entry, looked up): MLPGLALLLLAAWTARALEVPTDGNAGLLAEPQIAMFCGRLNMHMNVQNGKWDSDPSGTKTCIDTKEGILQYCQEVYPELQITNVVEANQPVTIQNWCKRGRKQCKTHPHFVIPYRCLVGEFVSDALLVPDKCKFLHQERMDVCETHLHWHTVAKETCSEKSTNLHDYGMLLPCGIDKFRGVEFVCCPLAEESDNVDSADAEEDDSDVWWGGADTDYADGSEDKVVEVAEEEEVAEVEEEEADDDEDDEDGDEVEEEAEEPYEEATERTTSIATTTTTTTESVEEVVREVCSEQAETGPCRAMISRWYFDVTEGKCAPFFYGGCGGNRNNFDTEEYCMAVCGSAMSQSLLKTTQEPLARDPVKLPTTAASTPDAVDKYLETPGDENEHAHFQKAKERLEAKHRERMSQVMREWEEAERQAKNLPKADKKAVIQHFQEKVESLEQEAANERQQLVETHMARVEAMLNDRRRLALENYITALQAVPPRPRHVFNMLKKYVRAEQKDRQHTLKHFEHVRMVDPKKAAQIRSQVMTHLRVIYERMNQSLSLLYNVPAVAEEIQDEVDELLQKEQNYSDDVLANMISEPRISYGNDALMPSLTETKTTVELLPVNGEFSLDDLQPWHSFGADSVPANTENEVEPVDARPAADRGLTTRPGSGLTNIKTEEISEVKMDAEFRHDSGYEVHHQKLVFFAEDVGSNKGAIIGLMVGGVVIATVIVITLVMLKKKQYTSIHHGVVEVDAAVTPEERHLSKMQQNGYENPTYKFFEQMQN

| SMILES | outcome | Potency |
| --- | --- | --- |
| O=C(CCCCn1c(=O)[nH]c2ccccc2c1=O)NCc1ccc2c(c1)OCO2 | inactive |  |
| Oc1ccc(O)c2c(O)cccc12 |  | 4.52 µM (active) |
